The record followed here is PubChem BioAssay.

Assay [1] deals with Plasmodium falciparum Sir2 (PF13_0152, Sir2A). The assay is described as follows: Plasmodium falciparum Sir2A binding compounds – biochemical, small-molecule microarray, 635 nm fluorescence, primary screen (AID 1098).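 Further: score merges spot fluorescence intensity with its signal-to-noise ratio.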 The settings on record: fluorescence 635 nm, higher = more signal.
A short description of assay [2]: probe aDKK1 binding to arrayed compounds – biochemical, biotinylated probe, 635/667 nm fluorescence, primary screen (AID 1099).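 Further: score merges 667nm spot fluorescence with signal to noise across triplicate slides.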 The settings on record: small-molecule microarray, higher = more signal.
Assay [3] in a line: probe aCHRDL2 binding to arrayed compounds – biochemical, biotinylated probe, 635/667 nm fluorescence, primary screen (AID 1100). The settings on record: small-molecule microarray, higher = more signal.
Assay [4] can be described thus: change in splice reporter luminescence, either direction, cell-based, HEK293, spliceosome inhibition project, primary screen (AID 1101).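 Further: HEK293 cells carrying a splicing-competent luciferase reporter gene; test concentration not given here.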 The settings on record: HEK293 splicing luciferase reporter, 24 h, higher = more signal, called active from +8 up or from −8 down.
Assay [5] deals with Fibroblast growth factor 10 (Homo sapiens) (UniProt O15520). Kind of assay: compounds binding fibroblast growth factor 10 – biochemical, small-molecule microarray, 635 nm fluorescence, primary screen (AID 1102). The settings on record: FGF10 binding, fluorescence 635 nm, higher = more signal.
The subject of assay [6] is glycogen synthase kinase-3 (GSK3A per assay name; protocol says GSK3B). Kind of assay: compounds binding glycogen synthase kinase-3 – biochemical, small-molecule microarray, 635 nm fluorescence, GSK3A, primary screen (AID 1103). Further: the record names both GSK3A and GSK3B. To be noted: fluorescence 635 nm, higher = more signal.
The target of assay [7] is Epidermal growth factor receptor (Homo sapiens) (UniProt P00533). The assay is described as follows: compounds binding epidermal growth factor receptor – biochemical, small-molecule microarray, 635 nm fluorescence, primary screen (AID 1104).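 Further: score merges 667 nm emission intensity with spot signal to noise over triplicate slides.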 The settings on record: EGFR binding, higher = more signal.
In assay [8] the target is Follistatin-related protein 3 (Homo sapiens) (UniProt O95633). Kind of assay: compounds binding follistatin-related protein 3 – biochemical, small-molecule microarray, 635 nm fluorescence, primary screen (AID 1105).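 Further: score merges emission near 667 nm and signal to noise per printed spot across three slides.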 The settings on record: FSTL3 binding, higher = more signal.
The target of assay [9] is Dickkopf-related protein 1 (Homo sapiens) (UniProt O94907). Kind of assay: small molecules binding DKK1 protein – biochemical, small-molecule microarray, 635 nm fluorescence scan, primary screen (AID 1106).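 Further: score merges emission near 667 nm with signal to noise over three replicate slides.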 To be noted: higher = more signal.
For assay [10], the system named is Inhibin beta A chain (activin A). The assay is described as follows: small molecules binding activin A – biochemical, small-molecule microarray, 635 nm fluorescence scan, primary screen (AID 1107).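 Further: mouse activin A protein probed at 4.33 µg/mL on printed slides; score merges bound-protein fluorescence near 667 nm with spot signal-to-noise.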 To be noted: INHBA, higher = more signal.
The test system of assay [11] is Human papillomavirus type 1a protein E7 (residues 44-93). Kind of assay: small molecules binding HPV E7 44-93 – biochemical, small-molecule microarray, residues 44-93, 635 nm fluorescence, primary screen (AID 1108).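 Further: E7 fragment applied at 1 µg/mL in TBST for 1 h at 4 C; score combines spot fluorescence with its signal to noise ratio.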 The settings on record: fluorescence 635 nm, higher = more signal.
A short description of assay [12]: hepatitis C replication reporter changes, two-sided – Huh7 cells, luciferase reporter, HCV replication inhibitor project, primary screen (AID 1109).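 Further: huh7 hepatoma cells harbouring a luciferase neomycin HCV replicon reporter; luciferase luminescence as measure of HCV replicon replication; test concentration not given here.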 To be noted: Huh7 HCV replicon luciferase reporter, 48 h; higher = more signal.
Assay [13] addresses Left-right determination factor 2 (Homo sapiens) (UniProt O00292). Kind of assay: small molecules binding LEFTY2 protein – biochemical, small-molecule microarray, 635 nm fluorescence scan, primary screen (AID 1110). To be noted: higher = more signal.
Assay [14] addresses Calmodulin-1 (Homo sapiens) (UniProt P0DP23). The assay is described as follows: small molecules binding calmodulin-1 with EGTA – biochemical, small-molecule microarray, Cy5-labelled CALM1, profiling panel (AID 1111).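 Further: labelled calmodulin applied in Tris saline Tween buffer holding calcium plus EGTA and DTT.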 The settings on record: Cy5-CALM1 binding fluorescence, higher = more signal.
The target is the same in assay [15]. The assay is described as follows: small molecules binding Ca-loaded calmodulin-1 – biochemical, small-molecule microarray, Cy5-labelled CALM1, plus calcium, artefact control for SMM control-protein annotation, profiling panel (AID 1112).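 Further: score merges spot fluorescence with signal to noise from triplicate slides.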 To be noted: Cy5-CALM1 binding fluorescence, higher = more signal.
Assay [16] in a line: probe aWnt5a binding to arrayed compounds – biochemical, biotinylated probe, 635/667 nm fluorescence, primary screen (AID 1113).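 Further: score merges 667 nm fluorescence intensity with signal-to-noise per printed feature.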 The settings on record: small-molecule microarray, higher = more signal.
Assay [17] is described as follows: probe aShh binding to arrayed compounds – biochemical, biotinylated probe, 635/667 nm fluorescence, primary screen (AID 1114).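 Further: probe is biotin-labelled aShh protein from a stem cell growth factor screen; measures binding of labelled protein to compounds printed on the slide; score merges feature fluorescence at 667 nm with signal-to-noise.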 To be noted: small-molecule microarray, higher = more signal.
A short description of assay [18]: probe aNog binding to arrayed compounds – biochemical, biotinylated probe, 635/667 nm fluorescence, primary screen (AID 1115).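 Further: probe is biotinylated aNog protein used at 0.15 µg/mL for 1 h at 4 C; z-score combines 667 nm fluorescence of each spot with its signal to noise.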 To be noted: small-molecule microarray, higher = more signal.
Assay [19] concerns the target Torsin-1A-interacting protein 1 (Homo sapiens) (UniProt Q5JTV8). Kind of assay: compound microarray binding of lysate hLAP1 – cell lysate, small-molecule microarray, COS7 lysate, 635/667 nm fluorescence, primary screen (AID 1116). The settings on record: 635 nm fluorescence, higher = more signal.
The target in assay [20] is Alpha-bungarotoxin (Bungarus multicinctus) (UniProt P60615). Kind of assay: compounds binding labelled alpha-BTX control protein – biochemical, small-molecule microarray, Alexa647 label, 635/667 nm fluorescence, artefact control for SMM control protein annotation, profiling panel (AID 1117). The settings on record: alpha-BTX-A647 binding fluorescence, higher = more signal.

Activity calls are given as the source filed them.

Chain of Torsin-1A-interacting protein 1 (Homo sapiens) (Q5JTV8 whole entry, looked up): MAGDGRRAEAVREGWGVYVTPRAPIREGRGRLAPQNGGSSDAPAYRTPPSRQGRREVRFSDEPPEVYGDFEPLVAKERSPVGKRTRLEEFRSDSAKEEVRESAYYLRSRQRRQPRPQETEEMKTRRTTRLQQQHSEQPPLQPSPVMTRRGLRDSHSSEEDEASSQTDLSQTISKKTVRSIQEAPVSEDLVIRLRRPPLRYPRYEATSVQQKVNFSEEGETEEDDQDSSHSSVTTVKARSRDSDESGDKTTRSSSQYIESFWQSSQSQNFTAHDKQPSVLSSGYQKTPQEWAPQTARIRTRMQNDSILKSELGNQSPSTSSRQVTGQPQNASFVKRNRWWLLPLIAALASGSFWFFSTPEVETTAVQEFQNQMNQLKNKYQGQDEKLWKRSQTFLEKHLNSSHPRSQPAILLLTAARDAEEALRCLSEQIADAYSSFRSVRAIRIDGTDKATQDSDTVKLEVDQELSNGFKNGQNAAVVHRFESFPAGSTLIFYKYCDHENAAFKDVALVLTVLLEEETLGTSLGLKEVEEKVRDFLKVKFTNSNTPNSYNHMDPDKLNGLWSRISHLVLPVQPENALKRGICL
Chain of Epidermal growth factor receptor (Homo sapiens) (P00533 whole entry, looked up): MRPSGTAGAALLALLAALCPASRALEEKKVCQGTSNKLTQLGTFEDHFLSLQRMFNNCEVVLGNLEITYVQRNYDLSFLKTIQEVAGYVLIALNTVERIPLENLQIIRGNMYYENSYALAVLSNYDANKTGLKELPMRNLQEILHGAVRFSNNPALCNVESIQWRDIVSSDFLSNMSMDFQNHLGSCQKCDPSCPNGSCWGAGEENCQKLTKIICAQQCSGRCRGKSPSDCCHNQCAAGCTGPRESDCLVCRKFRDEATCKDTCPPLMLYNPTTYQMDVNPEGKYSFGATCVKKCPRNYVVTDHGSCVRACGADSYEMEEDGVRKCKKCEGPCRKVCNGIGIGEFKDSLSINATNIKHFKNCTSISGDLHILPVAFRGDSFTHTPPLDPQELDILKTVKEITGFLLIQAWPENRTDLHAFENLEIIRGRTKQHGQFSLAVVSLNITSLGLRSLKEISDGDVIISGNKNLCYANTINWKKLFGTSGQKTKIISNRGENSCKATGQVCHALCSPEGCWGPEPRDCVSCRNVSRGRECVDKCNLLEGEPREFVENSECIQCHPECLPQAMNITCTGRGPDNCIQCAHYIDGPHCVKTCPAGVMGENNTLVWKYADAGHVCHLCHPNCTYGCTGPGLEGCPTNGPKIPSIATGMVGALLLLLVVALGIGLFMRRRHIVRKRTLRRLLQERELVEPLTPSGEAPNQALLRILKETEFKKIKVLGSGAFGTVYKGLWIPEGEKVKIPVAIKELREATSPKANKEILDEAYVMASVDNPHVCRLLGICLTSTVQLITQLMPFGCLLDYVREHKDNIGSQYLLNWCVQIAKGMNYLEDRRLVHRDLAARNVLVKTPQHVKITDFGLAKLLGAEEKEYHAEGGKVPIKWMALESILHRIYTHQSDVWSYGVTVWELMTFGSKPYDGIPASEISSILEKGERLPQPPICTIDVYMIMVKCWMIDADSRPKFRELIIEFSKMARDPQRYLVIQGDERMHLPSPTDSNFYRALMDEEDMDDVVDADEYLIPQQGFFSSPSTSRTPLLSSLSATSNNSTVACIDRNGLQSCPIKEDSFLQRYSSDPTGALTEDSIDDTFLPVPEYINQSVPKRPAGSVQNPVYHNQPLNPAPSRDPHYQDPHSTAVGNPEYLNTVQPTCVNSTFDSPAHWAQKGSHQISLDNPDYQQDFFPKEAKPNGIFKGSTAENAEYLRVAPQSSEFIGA
Chain of Left-right determination factor 2 (Homo sapiens) (O00292 whole entry, looked up): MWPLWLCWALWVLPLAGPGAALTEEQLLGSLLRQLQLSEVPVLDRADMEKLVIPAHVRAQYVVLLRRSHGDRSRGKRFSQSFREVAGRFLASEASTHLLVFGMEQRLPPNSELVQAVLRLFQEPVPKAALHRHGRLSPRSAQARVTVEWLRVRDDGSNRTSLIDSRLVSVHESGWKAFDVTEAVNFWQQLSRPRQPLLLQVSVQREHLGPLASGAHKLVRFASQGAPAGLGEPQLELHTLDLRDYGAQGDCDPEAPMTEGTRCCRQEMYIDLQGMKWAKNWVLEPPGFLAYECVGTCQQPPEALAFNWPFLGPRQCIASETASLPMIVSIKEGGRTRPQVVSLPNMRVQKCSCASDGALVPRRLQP
Chain of Alpha-bungarotoxin (Bungarus multicinctus) (P60615 whole entry, looked up): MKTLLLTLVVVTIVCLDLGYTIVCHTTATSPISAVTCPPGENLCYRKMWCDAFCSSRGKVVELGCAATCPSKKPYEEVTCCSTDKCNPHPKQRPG
Chain of Fibroblast growth factor 10 (Homo sapiens) (O15520 whole entry, looked up): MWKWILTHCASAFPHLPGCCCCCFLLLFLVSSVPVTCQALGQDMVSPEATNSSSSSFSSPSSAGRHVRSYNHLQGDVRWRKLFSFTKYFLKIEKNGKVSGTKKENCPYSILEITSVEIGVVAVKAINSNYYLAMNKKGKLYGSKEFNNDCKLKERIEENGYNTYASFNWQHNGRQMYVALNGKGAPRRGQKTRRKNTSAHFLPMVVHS
Chain of Dickkopf-related protein 1 (Homo sapiens) (O94907 whole entry, looked up): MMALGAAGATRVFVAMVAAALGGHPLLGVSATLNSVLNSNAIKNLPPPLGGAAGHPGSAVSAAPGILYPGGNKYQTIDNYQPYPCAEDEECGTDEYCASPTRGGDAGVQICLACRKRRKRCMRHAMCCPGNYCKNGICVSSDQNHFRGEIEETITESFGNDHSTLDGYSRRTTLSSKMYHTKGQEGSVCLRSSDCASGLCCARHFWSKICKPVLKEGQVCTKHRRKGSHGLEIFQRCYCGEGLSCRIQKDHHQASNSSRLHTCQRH
Chain of Follistatin-related protein 3 (Homo sapiens) (O95633 whole entry, looked up): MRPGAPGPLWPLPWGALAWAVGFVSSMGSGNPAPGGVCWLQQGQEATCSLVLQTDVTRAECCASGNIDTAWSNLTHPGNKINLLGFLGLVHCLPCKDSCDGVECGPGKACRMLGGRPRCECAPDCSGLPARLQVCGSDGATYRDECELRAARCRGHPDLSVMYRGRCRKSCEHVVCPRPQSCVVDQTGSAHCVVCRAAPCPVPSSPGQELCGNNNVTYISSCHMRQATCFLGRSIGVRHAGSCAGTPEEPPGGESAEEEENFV

As to `Cc1ccccc1C(O)C1C=CC2C(=O)N(c3ccccc3)C(=O)C2N1Nc1ccc(C#N)cc1` (stereo not given), the composite z-score amounted to 1.56 in assay [1]; 1.35 in assay [2]; 1.4 in [3]; 1.16 in assay [5]; 1.3 in assay [6]; 0.832 in assay [7]. Besides, the composite z-score in assay [8] is 1.05; in assay [9] it was 0.311; in assay [10], 0.958; in [11], 1.22; in assay [13] it was 0.588; in assay [14] it was 2.68. The composite z-score in assay [15] stood at 1.27; in assay [16], 0.24; in assay [17], 0.333; in [18], 2.26; in [19], 3.02; in assay [20], 1.94. In addition, the z-score is 0.898 (inactive) in assay [4] and -0.15 in assay [12].
For `COC(=O)c1ccc(C#CC(NP(=O)(c2ccccc2)c2ccccc2)c2ccccc2)cc1` (stereo not given), the composite z-score is -0.179 in assay [1]; 1.2 in assay [2]; 1.38 in assay [3]; 0.847 in [5]; -0.245 in [6]; 1.77 in assay [7]. In addition, the composite z-score was 1.7 in assay [8]; 0.567 in [9]; 1.76 in assay [10]; 1.39 in [11]; -0.34 in assay [13]; 1.92 in assay [14]. Besides, the composite z-score in assay [15] was 0.863; in assay [16], 0.0381; in assay [17], -0.519; in [18] it was 1.59; in [19], 0.403; in [20] it was 2.89. Also, the z-score in [4] was 5.42 (inactive); in [12] it was -0.173.
On to `C=CC[C@]1(C(=O)N2CCCCC2)N=C(c2ccc(OCCCO)cc2)O[C@H]1c1ccccc1N=[N+]=[N-]`, for which the composite z-score is 1.55 in assay [1]; 1.26 in assay [2]; 1.42 in assay [3]; 0.975 in [5]; 1.27 in assay [6]; 0.292 in assay [7]. The composite z-score in [8] was 1.3; in assay [9] it was -0.0913; in assay [10] it was 1.06; in assay [11], 0.796; in [13] it was 0.218; in [14], 2.16. Further, the composite z-score in assay [15] was 0.994; in [16], 0.0327; in assay [17], 0.195; in [18] it was -0.174; in assay [19] it was 1.85; in assay [20], 2.28. Moreover, the results for the z-score in assay [4] and in [12] were -0.461 (inactive) and -0.668, respectively.
